# Sampled rows, rich in hits. Any-hit rate of the full collection: about 4.1%.
# CSC inhib = cancer stem cell inhibition; cancer stem cell-like cells viability, luminescence; inhibition, % at 7.5 µM; hit rate 1.1% among 300,000; AID 2717; in the data active = inhibition above about 75%; tested in HMLE shEcad cells
# Beta apoptosis = blocks beta cell apoptosis. INS-1E cytokine-induced death, ATP luminescence, 48 h; percent of positive-control rescue, neutral wells zero. protection from apoptosis, % (no concentration beside the values). hit rate 0.8% among 300,000. AID 435005;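 active = Every replicate reaches about 75%, or at least half do and their mean reaches it too, limit read from the data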;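 also: 0% = cytokine-treated negative control wells and 100% = positive control rescue; higher means more ATP so stronger rescue from cytokine killing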
# Mdm2 MdmX PPI = disrupts the human Mdm2-MdmX interaction; O15151+Q00987; SaOS-2 split-luciferase Mdm2/MdmX complementation, luminescence; inhibition, % at 8 µM; hit rate 3% among 330,000; AID 485346;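 active = inhibition of at least 50% at 8 µM in the primary screen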
# Target sequence (O15151 whole entry, looked up): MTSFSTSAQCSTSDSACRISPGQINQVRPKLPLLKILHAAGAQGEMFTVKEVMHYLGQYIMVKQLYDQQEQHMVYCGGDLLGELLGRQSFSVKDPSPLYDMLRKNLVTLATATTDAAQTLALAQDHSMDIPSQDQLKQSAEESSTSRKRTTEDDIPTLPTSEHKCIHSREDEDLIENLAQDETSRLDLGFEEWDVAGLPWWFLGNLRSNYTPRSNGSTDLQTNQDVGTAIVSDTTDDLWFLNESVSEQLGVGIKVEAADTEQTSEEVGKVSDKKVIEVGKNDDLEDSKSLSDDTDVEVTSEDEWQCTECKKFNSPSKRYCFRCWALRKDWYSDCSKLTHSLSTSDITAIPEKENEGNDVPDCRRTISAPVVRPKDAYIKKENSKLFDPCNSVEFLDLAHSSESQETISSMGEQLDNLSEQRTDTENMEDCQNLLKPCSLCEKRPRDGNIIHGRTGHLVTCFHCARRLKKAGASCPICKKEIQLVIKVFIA
# Target sequence (Q00987 whole entry, looked up): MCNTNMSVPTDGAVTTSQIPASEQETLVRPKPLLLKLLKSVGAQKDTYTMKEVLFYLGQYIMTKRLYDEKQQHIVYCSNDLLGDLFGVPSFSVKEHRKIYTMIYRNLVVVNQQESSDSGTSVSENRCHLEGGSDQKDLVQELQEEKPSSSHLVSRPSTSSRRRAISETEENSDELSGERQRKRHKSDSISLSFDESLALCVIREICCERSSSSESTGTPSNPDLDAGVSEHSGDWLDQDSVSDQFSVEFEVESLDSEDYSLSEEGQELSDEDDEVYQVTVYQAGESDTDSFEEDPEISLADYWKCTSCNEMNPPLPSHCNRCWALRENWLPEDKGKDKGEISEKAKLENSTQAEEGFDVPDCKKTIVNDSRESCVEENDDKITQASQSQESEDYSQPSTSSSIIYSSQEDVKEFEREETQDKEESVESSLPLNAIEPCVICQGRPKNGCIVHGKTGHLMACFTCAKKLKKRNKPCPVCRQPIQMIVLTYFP
# aSyn UTR inh = MLPCN primary screen, SNCA 5' untranslated region. AID 1813. inhibition, % (tested at 7.5 µM). alpha-synuclein 5'UTR reporter, inhibitor activity. hit rate 0.82% among 300,000; in the data active = inhibition above about 60%;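 also: H4 neuroglioblastoma cells stably carrying SNCA 5'UTR luciferase fusion; 0% = DMSO wells and 100% = positive control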
# Bfl-1 A1 inh = inhibitors of the anti-apoptotic protein A1, read as caspase activation; MEF A1-2A-BIM cells, Caspase-Glo 3/7 luminescence, 3 h; percent of clofoctol response, vehicle zero; hit rate 0.066% among 330,000; caspase activation, % (test concentration not listed);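 active = over half of replicate activation scores above 10%, or exactly half above 10 with the replicate mean above 10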
# An asterisk follows results filed as active; . = no result shown.
SMILES,CSC inhib,Beta apoptosis,Mdm2 MdmX PPI,aSyn UTR inh,Bfl-1 A1 inh
COC(=O)C1=C(C(=O)OC)[C@@H]2N(Cc3ccccc3)c3ccccc3[C@@]23C[C@@H](C(=O)OC)N(C(C)=O)C3=N1,7,-3,-12,1,1
CCC(CC)NC(=O)c1cc2c(C)nn(Cc3ccccc3Cl)c2s1,-14,5,15,71*,1
Cc1csc(N/N=C/c2ccccn2)n1,83*,7,-86,69*,-9
COCCN=c1scc(-c2cccs2)n1/N=C/c1ccc(O)c(O)c1O,57,20,-2,67*,0
COc1cc(-c2nnc(NC(=O)c3ccc(S(=O)(=O)N4CCOCC4)cc3)o2)cc(OC)c1OC,18,86*,32,-6,1
O=C(COC(=O)/C=C/c1cccc(Cl)c1Cl)Nc1ccc2[nH]c(=O)[nH]c2c1,.,-4,2,.,16*
OCCCn1c(CCNc2nc(-c3ccc(Cl)cc3)cs2)nc2cc(C(F)(F)F)ccc21,78*,1,-21,-8,0
O=C(N/N=C/c1ccc([N+](=O)[O-])s1)c1ccccc1,.,-1,37,68*,0
C=C[C@@]1(C)CC(=O)[C@]2(O)[C@@]3(C)[C@@H](O)CCC(C)(C)[C@@H]3[C@H](OC(C)=O)[C@H](O)[C@@]2(C)O1,5,4,19,66*,-2
CCCC(/C=C/c1ccc(OC(C)=O)cc1)=C1/c2ccccc2C(=O)N1c1ccccc1,112*,-3,33,.,1
CS(=O)(=O)N1CCN(c2ccc(NC(=O)c3ccc([N+](=O)[O-])o3)cc2)CC1,.,.,.,72*,.
CC(C)C[C@]1(c2ccccc2)ON(c2ccccc2C(F)(F)F)C1=O,40,-11,49,.,0
Oc1ccc(/C=N/Nc2ccc(Cl)nn2)c(O)c1O,2,-12,10,-2,0
COc1ccc(C(=O)Nc2ccc(NC(=O)Cc3ccccc3)cn2)cc1,4,.,-16,-25,2
CC1CCN(c2ccc(NC(=O)c3ccc([N+](=O)[O-])o3)cc2)CC1,100*,85*,46,44,-5
CC(C)CCCCCCNC(=S)Nc1ccc(S(=O)(=O)N2CCOCC2)cc1,91*,98*,29,32,0
CC(OC(=O)c1ccc(-n2cnnn2)cc1)C(=O)Nc1ccc(F)c(F)c1F (stereo not drawn),-8,-5,-2,.,1
O=C(CCC(=O)N1CCN(c2ccccc2F)CC1)N1CCN(c2ccc(F)cc2)CC1,-17,1,10,15,0
COC(=O)[C@]12C(=O)NC[C@H](CN1c1ccc(Cl)c(C)c1)N2C,-3,-8,-8,.,0
CN(c1ccccc1)c1ccc(/C=C/[N+](=O)[O-])cc1,-1,89*,.,-19,4
CCOC(=O)c1sc(NC(=S)NC(=O)c2ccccc2Cl)c(C(=O)OCC)c1C,8,-1,25,3,1
Cc1cc(C)c(S(=O)(=O)N2CCCCC2CCNC(=O)C(=O)NCc2ccccn2)c(C)c1 (stereo not drawn),-18,.,14,-13,1
COc1ccc(C2/C=C\CN(C(=O)c3ccc(C)cc3)[C@H](Cc3ccccc3)C(=O)N2Cc2ccc(F)cc2)cc1 (stereo partly drawn),29,78*,35,27,1
Cc1ccc(-n2ncc3c2CCCC3NC(=O)c2ccoc2)cc1C (stereo not drawn),-7,-6,20,10,2
CC(=O)C(c1ccccc1)C(c1ccccc1)C(C)[N+](=O)[O-] (stereo not drawn),3,-4,10,-2,0
SMILES,CSC inhib,Beta apoptosis,Mdm2 MdmX PPI,aSyn UTR inh,Bfl-1 A1 inh
CCN(CC)c1ccc2cc(S(=O)(=O)c3ccc(Cl)cc3)c(=O)oc2c1,99*,5,12,-15,0
COCc1cc(C)nc2sc(C(=O)NN)c(-n3cccc3)c12,6,-5,-23,71*,0
Cc1ccc2nc(-c3cc(N)cc(N)c3)oc2c1,2,3,11,62*,-6
OCCN(CCO)CC(O)COc1ccc(C23CC4CC(CC(C4)C2)C3)cc1 (stereo not drawn),78*,0,.,76*,1
COc1ccc(O)c(CN2CCC(n3nccc3NC(=O)C3CCCC3)CC2)c1,0,-2,27,-2,0
CN(C(=O)C1CCCN(c2ncnc3c2nc2n3CCCCC2)C1)c1cccc(Cl)c1 (stereo not drawn),32,5,37,14,0
Cc1ccc(S(=O)(=O)N(C)C)cc1NC(=O)COC(=O)CNC(=O)c1cccs1,.,-11,16,-3,0
CCC1CSC(Nc2ccc(C(=O)/C=C/c3cccc(C)c3)cc2)=N1 (stereo not drawn),87*,12,46,-34,0
CCOC(=O)c1sc(NC(=O)CSc2nnnn2-c2ccc(C)cc2)c(C(=O)OCC)c1C,.,6,10,20,-1
CN(C)CCCNC(=O)c1cc(C(=O)c2cccc(Cl)c2Cl)c[nH]1,22,5,11,-20,-1
O=C(c1n[nH]c2ccccc12)N1CCN(S(=O)(=O)c2ccc(Cl)cc2)CC1,.,5,1,.,0
COc1ccc(CNc2ncnc3sccc23)cc1OC,2,54,17,-5,0
O=C(NCCCC1CCCC1)C1CCC(=O)N(Cc2ccc(Cl)cc2)C1 (stereo not drawn),-7,6,15,8,0
CCCn1c(NCc2ccccc2NS(=O)(=O)c2ccc(C)cc2)nc2ccccc21,75*,17,32,27,0
COc1ccc(Nc2ncnc3scc(-c4ccc(OC)cc4)c23)cc1,-29,-2,37,-42,0
CCCCCn1c(=O)[nH]c2cc(C(=O)NCCCN(CC)CC)ccc2c1=O,29,2,-11,9,-1
Cc1cc(OC(C)C(=O)NCc2ccccn2)c2c(C)c(C)c(=O)oc2c1 (stereo not drawn),-17,4,18,-6,0
COc1ccc(Cc2[nH]n3c(=O)cc(C)nc3c2-c2ccccc2)cc1,29,-5,39,9,0
CCN(CC)S(=O)(=O)c1ccc(N2CCN(C)CC2)c(NC(=O)COc2ccc(F)cc2Cl)c1,-3,.,8,-1,0
CN(C)CCCNC(=O)c1cc(C(=O)c2ccccc2)c[nH]1,-12,2,24,28,0
CN(/N=C/c1ccc(O)cc1O)c1nc(-c2ccccc2)cc(-c2ccccc2)n1,89*,4,27,-7,0
CCCCCCN1C=CC(=C2C(=O)c3ccccc3C2=O)C=C1,40,18,-6,107*,-8
Cc1ccc(NC(=O)c2ccccc2)cc1,14,6,-64,-164,-5
C=CCOc1cccc(/C=C2\C(=O)N(Cc3ccc(C)cc3)C(C)=C2C(=O)OC)c1,85*,12,-24,-7,1

# High-throughput results deposited in PubChem by several laboratories.
